Screening results (PubChem)
PrPC TRFRET: reduces human prion protein on the cell surface; AID 720596; cell surface PrPC, TR-FRET read-out; inhibition, % at 13.8 µM; 370,000 compounds, 0.43% hits; in the data active means inhibition above about 24%; further: 0% = median of the test wells and 100% = reference compound wells
PfHsp40 rescue: compounds rescuing yeast from Plasmodium falciparum HSP40 toxicity | S. cerevisiae expressing PfHsp40, growth rescue, ATP luminescence | growth rescue, % at 12.5 µM | 340,000 compounds, 0.68% hits | AID 504582; in the data active means growth rescue above about 28%, passing the limit was not always enough;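 further: yeast W303a lacking pdr1 and pdr3 grown in galactose medium; growth measured after three days at 30 °C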
Sa ugtP lethal: growth inhibition of S. aureus ugtP deletion strain. S. aureus RN4220 ugtP deletion, OD600 growth, 16 h. growth inhibition, % (no concentration beside the values). 330,000 compounds, 0.54% hits; in the data active means growth inhibition above about 68%;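 further: plate controls were untreated wells for no effect and antibiotic for full effect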
RN4220 kill: S. aureus RN4220 growth inhibition; inhibition, % (no concentration beside the values); AID 1259311; OD600, 16 h; 330,000 compounds, 0.33% hits; in the data active means inhibition above about 85%;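 further: plate controls were untreated cells for no effect and reference antibiotic for full effect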
DUSP3 inh: blocks human VHR1 dual specificity phosphatase. recombinant VHR phosphatase, pNPP absorbance. P51452. AID 1654. 290,000 compounds, 0.52% hits. inhibition, % at 13.3 µM; in the data active means inhibition above about 50%
PrPC confirm: confirmation of inhibitors of cell surface human prion protein | shares compounds with PrPC TRFRET | cell surface PrPC level, TR-FRET | inhibition, % at 13.8 µM | 1,500 compounds, 65% hits; in the data active means inhibition above about 25%
LD9 cytotox: counter-screen for PrPc inhibitors: cytotoxicity in LD9 cells; shares compounds with PrPC TRFRET; luminescence viability; inhibition, % at 13.8 µM; 1,500 compounds, 29% hits; AID 743201; in the data active means inhibition above about 9.5%
* marks the source's active call; other numbers are inactive results; ? = inconclusive; . = no result given. The list is not random: actives were taken first. Their share in the collection is about 1.8%.

SMILES	PrPC TRFRET	PfHsp40 rescue	Sa ugtP lethal	RN4220 kill	DUSP3 inh	PrPC confirm	LD9 cytotox
Cc1nc(N2CCN(C(=O)c3ccco3)CC2)c2c3c(sc2n1)CCCC3	5	?	78	19	26	.	.
CCN1CC2C3C(=O)N(C)C(=O)C3[C@](C)(C1=O)N2C(=O)c1ccc(F)cc1 (stereo not given in full)	.	.	4	3	.	.	.
Cc1csc(=NN=C2CCCCC2)n1Cc1ccco1	.	.	10	2	.	.	.
CCC(=O)Nc1ccc(C(=O)Cn2ncc(Cl)c(Cl)c2=O)cc1	-17	0	.	.	10	.	.
CC(C)n1cc(C=NNc2ccc(C(=O)O)cc2)c2ccccc21	.	.	-7	3	.	.	.
CC(C)CC1CN=C(N(C)C)N1CC(C)C (stereo not given)	.	.	-4	4	.	.	.
CCOC(=O)c1c(C)n(CC)c2c1cc(O)c1ccccc12	25*	0	-7	2	-2	11	-4
CCc1nc(SCC(=O)Nc2nc3c(s2)CCCC3)c2ccccc2n1	30*	0	-31	3	19	72*	-9
CO[C@H]([C@H](C)/C=C/N(C)C=O)[C@@H](C)C(=O)CC[C@H](C)[C@H](O)[C@H](C)[C@H]1OC(=O)/C=C/C(C)=C/C[C@H](O)C[C@@H]2C=CC[C@@H](C[C@H](OC)[C@@]3(CO3)[C@@H](OC)C[C@@H](OC)[C@@H]1C)O2	41*	.	.	.	.	37*	39*
NC(N)=NS(=O)(=O)c1ccc(NC(=S)NC(=O)c2ccc3c(c2)OCO3)cc1	47*	-1	15	4	-12	56*	-9
CNc1ccccc1C(=O)OC(C)C(=O)Nc1ccc(Cl)cn1 (stereo not given)	25*	3	0	0	19	38*	0
COC(=O)C1NC(=O)N2C1SC(C)(C)C2C(=O)OC (stereo not given)	.	.	4	7	.	.	.
CCCCCC(=O)Nc1cccc(C2=NOC3(C2)CC(C(N)=O)N(C(=O)C2CCC(=O)N2)C3)c1 (stereo not given)	.	.	1	6	.	.	.
COC(=O)[C@@]12CCCCN1C(c1ccc(SC3CCCCC3)c(OC)c1)C1C(=O)N(C)C(=O)C12 (stereo not given in full)	.	.	5	2	.	.	.
Cc1nn(Cc2ccc(Cl)cc2)c(C)c1NC(=O)c1cc(-c2ccco2)on1	32*	0	-7	1	-4	31*	4
CCOC(=O)N1CCN(Cc2ccc(O)c3ncccc23)CC1	0	.	-13	1	22	.	.
CCOc1ccc(C2SCC(=O)Nc3c2c(=O)[nH]n3C2CCCCCC2)cc1 (stereo not given)	51*	9	14	2	8	5	-3
Oc1ccc(-c2cnc3c(Nc4cccc(OC(F)(F)C(F)F)c4)nccn23)cc1	25*	.	.	.	.	25*	-3
Cc1onc(-c2ccccc2Cl)c1C(=O)OCC(=O)N1CCCc2ccccc21	30*	1	-7	8	27	6	2
CCCC(=O)NC(c1ccc(Cl)cc1Cl)c1ccc2cccnc2c1O (stereo not given)	28*	-2	.	.	9	24	12*
CC1CC1C(=O)Nc1nc(-c2cccs2)c(-c2cccs2)s1 (stereo not given)	25*	2	.	.	-19	12	-3
O=C(NN=Cc1ccccc1)c1n[nH]c2c1CCCC2	.	.	1	5	.	.	.
CCN(C(=O)COC(=O)c1ccccc1Nc1ccccc1)c1c(N)n(Cc2ccccc2)c(=O)[nH]c1=O	33*	1	-8	4	.	24	-3
Cc1c(O)cc2n(c1=O)-c1ccccc1C2(C)C	-5	2	-3	-7	-14	.	.
O=C(CSc1cccc2cccc(Cl)c12)NC1=NCCS1	29*	0	-2	3	6	45*	-4
SMILES	PrPC TRFRET	PfHsp40 rescue	Sa ugtP lethal	RN4220 kill	DUSP3 inh	PrPC confirm	LD9 cytotox
COCCCNc1oc(-c2ccccc2OC)nc1C#N	-5	1	12	6	38	.	.
CCOc1ccc(C(=O)Nc2ccc3[nH]ncc3c2)cc1	33*	0	1	1	23	7	1
O=C1Nc2ccccc2C1=NN=Cc1ccc(O)c(O)c1	.	.	-5	3	.	.	.
COc1cccc(C(C)=NNC(=O)c2ccc(N(C)C)cc2)c1	.	.	-10	-3	.	.	.
COc1ccc2ccccc2c1/C=N/NC(=O)c1cccc([N+](=O)[O-])c1	26*	0	.	.	16	-1	-9
Cc1cccc(C2C3C(=O)N(Cc4ccccc4)C(=O)C3[C@]3(Cc4ccc(Cl)cc4)C(=O)N(c4cccc(Br)c4)C(=O)N23)c1 (stereo not given in full)	.	.	3	2	.	.	.
N#CC1=C2SCN(Cc3ccccc3)CN2C(=O)CC1c1ccc2c(c1)OCO2 (stereo not given)	1	2	-1	1	3	.	.
Cc1cccc(N2C(=O)C(=CN3CCN(C(=O)c4ccco4)CC3)C(=O)NC2=S)c1	.	.	1	9	.	.	.
COc1cc(C=NOCC(=O)Nc2ccc(OC(F)F)cc2)ccc1OCc1ccccc1	.	.	26	14	.	.	.
O=S(=O)(Nc1cccc2cccnc12)c1ccccc1	54*	0	.	.	-47	39*	81*
CC(=O)Oc1c(C(C)C)cc(N(C(C)=O)c2ccccc2)cc1C(C)C	36*	-1	6	8	.	29*	-3
N#Cc1ccc(-c2nc3ccc(Br)cn3c2Cc2cccc(Cl)c2)cc1	23	.	.	.	.	.	.
Cc1ccc(-c2cc(-c3ccccc3)cc(-c3ccccc3)[n+]2-c2ccc(C(=O)O)cc2)cc1	-11	-2	4	5	.	.	.
OCC1OC(n2ccc3c(NO)ncnc32)C(O)C1O (stereo not given)	53*	0	.	.	.	44*	92*
NC(=O)c1ccc(-c2ccc(Br)cc2)o1	53*	1	9	6	14	63*	-9
CC(Sc1ccc2ccccc2n1)C(=O)O (stereo not given)	115*	2	-3	5	22	123*	-5
Cc1cc(OCc2ccccc2)ccc1/C(O)=C1/C(=O)C(=O)N(Cc2cccnc2)C1c1ccncc1 (stereo not given)	34*	-1	2	4	27	54*	-3
CCc1ccc(NC(=O)COC(=O)CCc2nc3cc(S(=O)(=O)N(CC)CC)ccc3n2C)cc1	4	1	7	-1	13	.	.
O=C(NCC1CCCO1)c1sc2ccccc2c1Cl (stereo not given)	9	1	1	3	21	.	.
C=C[C@@]1(C)CC(=O)[C@]2(O)[C@@]3(C)[C@@H](O)CCC(C)(C)[C@@H]3[C@H](O)[C@H](OC(C)=O)[C@@]2(C)O1	34*	-1	.	.	.	26*	-9
